# Measured values from PubChem BioAssay (NCI).
# About 79,000 compounds went through this panel and 15% of them were active in at least one assay; those are over-represented in the sample as a whole. Unmarked numbers belong to inactive results. Activity calls are given as the source filed them. No stated cut-off is given here; in the data, active means growth inhibition above about 70%; inactive means the rest.
# Key:
# [1] = NCI Yeast Anticancer Drug Screen. Data for the wt1 strain (AID 149);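 further: 0% = growth of vehicle-treated wt1 cultures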; settings: S. cerevisiae wt1 strain (SPY 50644) growth inhibition, hits give high values
# Outline: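 Measured: growth of wt1 yeast under compound versus vehicle treatment, reported as inhibition.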
# [2] = NCI Yeast Anticancer Drug Screen. Data for the rad50EPP+ strain (AID 151);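 further: 0% = growth of vehicle-treated control cultures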; settings: S. cerevisiae rad50 mutant strain, hits give high values
# Outline: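 rad50EPP+ yeast treated with test compounds. Readout: growth vs vehicle control.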
# [3] = NCI Yeast Anticancer Drug Screen. Data for the mgt1 strain (AID 153); settings: S. cerevisiae mgt1 mutant growth inhibition, hits give high values
# Outline: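 Growth inhibition relative to vehicle controls was scored for the mgt1 yeast strain after compound exposure.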
# [4] = NCI Yeast Anticancer Drug Screen. Data for the rad50 strain (AID 155);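 further: 0% = growth of vehicle-only cultures of the same strain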; settings: S. cerevisiae rad50 strain growth inhibition, hits give high values
# Outline: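 Growth of the mutant yeast was measured after compound exposure and referenced to vehicle-treated cultures.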
# [5] = NCI Yeast Anticancer Drug Screen. Data for the mec2-1 strain (AID 157); settings: S. cerevisiae mec2-1 strain, hits give high values
# Outline: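 Growth inhibition is read against vehicle-treated controls after compound exposure of the mec2-1 yeast strain, which is defective in DNA damage repair or cell cycle control.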
# [6] = NCI Yeast Anticancer Drug Screen. Data for the rad14 strain (AID 159);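 further: 0% = growth of vehicle-treated control cultures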; settings: S. cerevisiae rad14 strain growth inhibition, hits give high values
# Outline: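 Here, inhibition of yeast growth was measured after compound exposure, using a strain with a genetic defect in DNA damage repair and vehicle-treated cultures as the reference.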
# [7] = NCI Yeast Anticancer Drug Screen. Data for the sgs1 mgt1 strain (AID 161);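 further: 0% = growth of cultures given vehicle only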; settings: S. cerevisiae sgs1 mgt1 strain, hits give high values
# Outline: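 Growth of a repair-deficient yeast mutant was monitored after compound treatment and expressed as inhibition relative to vehicle-treated cultures.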
# [8] = NCI Yeast Anticancer Drug Screen. Data for the CLN2oe strain (AID 163);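 further: 0% = growth of vehicle-only control cultures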; settings: S. cerevisiae CLN2oe strain, hits give high values
# Outline: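 Compound-treated yeast; growth vs vehicle ctrl = % inhibition. Genetically altered strain (cell-cycle control).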
# [9] = NCI Yeast Anticancer Drug Screen. Data for the cln2 rad14 strain (AID 165);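 further: 0% = growth equal to vehicle treated cultures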; settings: S. cerevisiae cln2 rad14 strain, hits give high values
# Outline: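 Growth inhibition, relative to vehicle-treated controls, is the read-out. The test organism is a yeast strain with defined genetic alterations, cln2 rad14.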
# [10] = NCI Yeast Anticancer Drug Screen. Data for the bub3 strain (AID 167); settings: S. cerevisiae bub3 mutant strain, hits give high values
# Outline: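 Whole-cell yeast assay. The mutant strain was incubated with compounds, and growth inhibition was determined by comparison with vehicle-treated cells.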
# [11] = NCI Yeast Anticancer Drug Screen. Data for the mlh1 strain (AID 171);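 further: 0% = growth of vehicle-treated control cultures of the same strain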; settings: S. cerevisiae mlh1 strain growth inhibition, hits give high values
# Outline: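 Compounds are applied to a genetically altered yeast strain, and its growth is compared with that of vehicle-treated cultures to give percent inhibition.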
# [12] = NCI Yeast Anticancer Drug Screen. Data for the sgs1 strain (AID 173);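 further: 0% = growth of vehicle-only control cultures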; settings: S. cerevisiae sgs1 mutant, hits give high values
# Outline: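 Compounds applied to genetically altered yeast; growth compared with vehicle-treated cultures to give % inhibition.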
# [13] = NCI Yeast Anticancer Drug Screen. Data for the rad18 strain (AID 177); settings: S. cerevisiae rad18 mutant growth inhibition, hits give high values
# Outline: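 Compounds are applied to a repair-deficient yeast strain, and growth is compared with that of vehicle-treated cultures to give percent inhibition.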
# [14] = NCI Yeast Anticancer Drug Screen. Data for the wt2 strain (AID 169);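 further: 0% = growth of vehicle-treated yeast cultures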; settings: S. cerevisiae wt2 strain growth inhibition, hits give high values
# Outline: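 Compound exposure of yeast; growth compared with vehicle controls; inhibition reported.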
# [15] = NCI Yeast Anticancer Drug Screen. Data for the mlh1 rad18 strain (AID 175); settings: S. cerevisiae mlh1 rad18 strain growth inhibition, hits give high values
# Outline: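 Cells of a genetically altered yeast strain, deficient in DNA damage repair, were treated with compound. Their growth was then compared with that of vehicle-treated cultures to give inhibition.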
# [16] = at 5.0 µM (retest, dose inferred, filed as 0.5)
# [17] = at 50.0 µM (retest, dose inferred, filed as 5.0)
structure (smiles),measurement,setting,value
CN(C)CCC(C(=O)C(Br)Br)(c1ccccc1)c1ccccc1,growth inhibition,[1]; at 1.2 µM,-2%
same,growth inhibition,[1]; at 3.7 µM,-1%
same,growth inhibition,[1]; at 11.0 µM,26%
same,growth inhibition,[1]; at 33.0 µM,98% (active)
same,growth inhibition,[1]; at 100.0 µM,99% (active)
same,growth inhibition,[2]; at 1.2 µM,-2%
same,growth inhibition,[2]; at 3.7 µM,-5%
same,growth inhibition,[2]; at 11.0 µM,-1%
same,growth inhibition,[2]; at 33.0 µM,21%
same,growth inhibition,[2]; at 100.0 µM,72% (active)
same,growth inhibition,[3]; at 1.2 µM,-1%
same,growth inhibition,[3]; at 3.7 µM,0%
same,growth inhibition,[3]; at 11.0 µM,96% (active)
same,growth inhibition,[3]; at 33.0 µM,99% (active)
same,growth inhibition,[3]; at 100.0 µM,99% (active)
same,growth inhibition,[4]; at 1.2 µM,0%
same,growth inhibition,[4]; at 3.7 µM,12%
same,growth inhibition,[4]; [16],16%
same,growth inhibition,[4]; at 11.0 µM,82% (active)
same,growth inhibition,[4]; at 33.0 µM,99% (active)
same,growth inhibition,[4]; [17],99% (active)
same,growth inhibition,[4]; at 50.0 µM,98.8% (active)
same,growth inhibition,[4]; at 100.0 µM,99% (active)
same,growth inhibition,[5]; at 1.2 µM,3%
same,growth inhibition,[5]; at 3.7 µM,2%
same,growth inhibition,[5]; [16],16%
same,growth inhibition,[5]; at 11.0 µM,96% (active)
same,growth inhibition,[5]; at 33.0 µM,99% (active)
same,growth inhibition,[5]; [17],38%
same,growth inhibition,[5]; at 50.0 µM,99.3% (active)
same,growth inhibition,[5]; at 100.0 µM,100% (active)
same,growth inhibition,[6]; at 1.2 µM,7%
same,growth inhibition,[6]; at 3.7 µM,30%
same,growth inhibition,[6]; at 11.0 µM,95% (active)
same,growth inhibition,[6]; at 33.0 µM,99% (active)
same,growth inhibition,[6]; at 100.0 µM,99% (active)
same,growth inhibition,[7]; [16],40%
same,growth inhibition,[7]; [17],99% (active)
same,growth inhibition,[7]; at 50.0 µM,97.3% (active)
same,growth inhibition,[8]; at 1.2 µM,0%
same,growth inhibition,[8]; at 3.7 µM,12%
same,growth inhibition,[8]; at 11.0 µM,74% (active)
same,growth inhibition,[8]; at 33.0 µM,99% (active)
same,growth inhibition,[8]; at 100.0 µM,98% (active)
same,growth inhibition,[9]; [16],19%
same,growth inhibition,[9]; [17],99% (active)
same,growth inhibition,[9]; at 50.0 µM,99.1% (active)
same,growth inhibition,[10]; at 1.2 µM,-6%
same,growth inhibition,[10]; at 3.7 µM,0%
same,growth inhibition,[10]; [16],-69%
same,growth inhibition,[10]; at 11.0 µM,94% (active)
same,growth inhibition,[10]; at 33.0 µM,99% (active)
same,growth inhibition,[10]; [17],98% (active)
same,growth inhibition,[10]; at 50.0 µM,99.5% (active)
same,growth inhibition,[10]; at 100.0 µM,99% (active)
same,growth inhibition,[11]; at 1.2 µM,2%
same,growth inhibition,[11]; at 3.7 µM,1%
same,growth inhibition,[11]; at 11.0 µM,61%
same,growth inhibition,[11]; at 33.0 µM,99% (active)
same,growth inhibition,[11]; at 100.0 µM,100% (active)
same,growth inhibition,[12]; at 1.2 µM,-1%
same,growth inhibition,[12]; at 3.7 µM,17%
same,growth inhibition,[12]; at 11.0 µM,94% (active)
same,growth inhibition,[12]; at 33.0 µM,99% (active)
same,growth inhibition,[12]; at 100.0 µM,99% (active)
same,growth inhibition,[13]; at 1.2 µM,2%
same,growth inhibition,[13]; at 3.7 µM,11%
same,growth inhibition,[13]; at 11.0 µM,88% (active)
same,growth inhibition,[13]; at 33.0 µM,99% (active)
same,growth inhibition,[13]; at 100.0 µM,99% (active)
CN(N=O)C(=O)NNC(=O)N(C)N=O,growth inhibition,[1]; at 1.2 µM,0%
same,growth inhibition,[1]; at 3.7 µM,1%
same,growth inhibition,[1]; at 11.0 µM,5%
same,growth inhibition,[1]; at 33.0 µM,16%
same,growth inhibition,[1]; at 100.0 µM,38%
same,growth inhibition,[2]; at 1.2 µM,3%
same,growth inhibition,[2]; at 3.7 µM,16%
same,growth inhibition,[2]; at 11.0 µM,62%
same,growth inhibition,[2]; at 33.0 µM,93% (active)
same,growth inhibition,[2]; at 100.0 µM,95% (active)
same,growth inhibition,[3]; at 1.2 µM,9%
same,growth inhibition,[3]; at 3.7 µM,28%
same,growth inhibition,[3]; at 11.0 µM,51%
same,growth inhibition,[3]; at 33.0 µM,88% (active)
same,growth inhibition,[3]; at 100.0 µM,96% (active)
same,growth inhibition,[4]; at 1.2 µM,6%
same,growth inhibition,[4]; at 3.7 µM,23%
same,growth inhibition,[4]; [16],21%
same,growth inhibition,[4]; at 11.0 µM,56%
same,growth inhibition,[4]; at 33.0 µM,92% (active)
same,growth inhibition,[4]; [17],95% (active)
same,growth inhibition,[4]; at 50.0 µM,94.9% (active)
same,growth inhibition,[4]; at 100.0 µM,96% (active)
same,growth inhibition,[5]; at 1.2 µM,-2%
same,growth inhibition,[5]; at 3.7 µM,3%
same,growth inhibition,[5]; [16],10%
same,growth inhibition,[5]; at 11.0 µM,22%
same,growth inhibition,[5]; at 33.0 µM,61%
same,growth inhibition,[5]; [17],85% (active)
same,growth inhibition,[5]; at 50.0 µM,38.2%
same,growth inhibition,[5]; at 100.0 µM,96% (active)
same,growth inhibition,[6]; at 1.2 µM,-2%
same,growth inhibition,[6]; at 3.7 µM,18%
same,growth inhibition,[6]; at 11.0 µM,5%
same,growth inhibition,[6]; at 33.0 µM,22%
same,growth inhibition,[6]; at 100.0 µM,57%
same,growth inhibition,[7]; [16],74% (active)
same,growth inhibition,[7]; [17],96% (active)
same,growth inhibition,[7]; at 50.0 µM,91.6% (active)
same,growth inhibition,[8]; at 1.2 µM,-5%
same,growth inhibition,[8]; at 3.7 µM,-4%
same,growth inhibition,[8]; at 11.0 µM,-7%
same,growth inhibition,[8]; at 33.0 µM,11%
same,growth inhibition,[8]; at 100.0 µM,41%
same,growth inhibition,[9]; [16],-32%
same,growth inhibition,[9]; [17],18%
same,growth inhibition,[9]; at 50.0 µM,11.7%
same,growth inhibition,[10]; at 1.2 µM,-9%
same,growth inhibition,[10]; at 3.7 µM,5%
same,growth inhibition,[10]; [16],-11%
same,growth inhibition,[10]; at 11.0 µM,-6%
same,growth inhibition,[10]; at 33.0 µM,15%
same,growth inhibition,[10]; [17],27%
same,growth inhibition,[10]; at 50.0 µM,1.9%
same,growth inhibition,[10]; at 100.0 µM,39%
same,growth inhibition,[14]; at 1.2 µM,-3%
same,growth inhibition,[14]; at 3.7 µM,-2%
same,growth inhibition,[14]; at 11.0 µM,1%
same,growth inhibition,[14]; at 33.0 µM,16%
same,growth inhibition,[14]; at 100.0 µM,49%
same,growth inhibition,[11]; at 1.2 µM,-1%
same,growth inhibition,[11]; at 3.7 µM,-3%
same,growth inhibition,[11]; at 11.0 µM,7%
same,growth inhibition,[11]; at 33.0 µM,31%
same,growth inhibition,[11]; at 100.0 µM,68%
same,growth inhibition,[12]; at 1.2 µM,11%
same,growth inhibition,[12]; at 3.7 µM,26%
same,growth inhibition,[12]; at 11.0 µM,52%
same,growth inhibition,[12]; at 33.0 µM,81% (active)
same,growth inhibition,[12]; at 100.0 µM,91% (active)
same,growth inhibition,[15]; [16],6%
same,growth inhibition,[15]; [17],89% (active)
same,growth inhibition,[15]; at 50.0 µM,67%
same,growth inhibition,[13]; at 1.2 µM,71% (active)
same,growth inhibition,[13]; at 3.7 µM,95% (active)
same,growth inhibition,[13]; at 11.0 µM,96% (active)
same,growth inhibition,[13]; at 33.0 µM,96% (active)
same,growth inhibition,[13]; at 100.0 µM,96% (active)
